Among the data in PubChem BioAssay are composite z-score and z-score values, retold here.

Assay [1] has as its system Wnt5a (protein binding on small-molecule microarray). Briefly: small molecules binding Wnt5a protein – biophysical, small-molecule microarray, 635/667 nm fluorescence, primary screen (AID 1142).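 Further: fluorescence read at 667 nm with signal to noise per printed feature.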 Particulars: 635 nm fluorescence, higher = more signal.
The nature of assay [2]: ATP-based viability of Huh7 replicon cells – cell-based, CellTiter-Glo luminescence, basal, 48 h, cytotoxicity control for HCV replication inhibitor project, primary screen (AID 1143).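 Further: Huh7 hepatoma cells carrying a hepatitis C replication reporter with no stimulus; test concentration not given here.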 The note with it: higher = more signal, called active from +8 up or from −8 down. (Replicon systems follow genome replication, usually without infectious particles.)
The nature of assay [3]: Pseudomonas biofilm growth suppression – PAO1 strain, BacTiter-Glo luminescence, LB-PBS, primary screen (AID 1144). Particulars: P. aeruginosa PAO1 biofilm, 12 h, higher = more signal.
Assay [4] can be described thus: basal CRE-LacZ reporter activity in PC12 – cell-based, unstimulated, primary screen (AID 1145). Particulars: no forskolin, luminescence, 4.5 h, higher = more signal, called active from +8 up or from −8 down.
Assay [5] in a line: forskolin-driven CRE-LacZ activity in PC12 – cell-based, CRE-LacZ reporter, forskolin-stimulated, primary screen (AID 1146).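 Further: PC12 cells with 6xCRE LacZ reporter stimulated by forskolin 10 µM; beta-galactosidase reporter signal reflecting CREB driven transcription.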 The note with it: luminescence, 4.5 h, higher = more signal, called active from +8 up or from −8 down.
The target in assay [6] is Streptavidin (Streptomyces avidinii) (UniProt P22629). Briefly: compounds binding control protein streptavidin – biophysical, small-molecule microarray, 635/667 nm fluorescence, artefact control for SMM compound annotation, primary screen (AID 1147).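 Further: signal reflects streptavidin binding to arrayed compounds as a control protein.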 Particulars: higher = more signal.
Streptavidin (Streptomyces avidinii), sequence (P22629 whole entry, looked up): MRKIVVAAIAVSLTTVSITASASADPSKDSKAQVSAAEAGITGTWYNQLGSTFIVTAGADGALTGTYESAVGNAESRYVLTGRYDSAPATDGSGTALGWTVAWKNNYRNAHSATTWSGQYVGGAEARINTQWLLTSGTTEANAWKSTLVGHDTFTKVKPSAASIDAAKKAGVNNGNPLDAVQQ
Assay [7] in a line: probe aInhba binding on compound microarray – biochemical, small-molecule microarray, 635/667 nm fluorescence, primary screen (AID 1148).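 Further: score merges 667nm spot fluorescence with signal-to-noise for antibody binding to printed compounds.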 The note with it: higher = more signal.
In assay [8] the target is Torsin-1A (Homo sapiens) (UniProt O14656). Briefly: TOR1A wild-type binding on microarray – cell lysate, small-molecule microarray, lysate, 635/667 nm, primary screen (AID 1149). Particulars: COS7 hTOR1A-WT lysate, 635 nm fluorescence, higher = more signal.
Torsin-1A (Homo sapiens), sequence (O14656 whole entry, looked up): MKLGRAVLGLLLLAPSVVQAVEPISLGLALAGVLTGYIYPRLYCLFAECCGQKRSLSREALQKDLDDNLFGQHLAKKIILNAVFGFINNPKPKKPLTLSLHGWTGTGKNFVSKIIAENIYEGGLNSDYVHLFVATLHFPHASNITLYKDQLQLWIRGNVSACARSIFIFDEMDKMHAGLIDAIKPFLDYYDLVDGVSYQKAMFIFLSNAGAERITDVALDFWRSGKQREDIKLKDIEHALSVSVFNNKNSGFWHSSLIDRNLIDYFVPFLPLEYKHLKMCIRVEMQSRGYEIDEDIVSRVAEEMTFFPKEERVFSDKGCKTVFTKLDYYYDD
Assay [9] shares this target. Briefly: torsin A mutant lysate binding on microarrays – cell lysate, small-molecule microarray, COS7 lysate, 635/667 nm fluorescence, primary screen (AID 1150).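 Further: score pools 667 nm emission and signal to noise measuring lysate protein binding.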 The note with it: COS7 hTOR1A mutant lysate, 635 nm fluorescence, higher = more signal.
The test system of assay [10] is Sonic hedgehog protein (Shh). Briefly: Sonic hedgehog microarray binding compounds – biochemical, small-molecule microarray, 635/667 nm fluorescence, primary screen (AID 1151).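 Further: Shh protein binding to compounds spotted on small-molecule microarray slides; score combines spot fluorescence intensity with signal-to-noise across triplicate slides.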 The note with it: 635 nm fluorescence, higher = more signal.

The structures appear in SMILES notation. Calls of active or inactive are those of the source. Unless noted, how the calls were made is not given here.

As for `CCCCC(=C=CC[C@H](O)c1ccc(CO)o1)CCO`, the composite z-score is 0.0119 in assay [1]; -0.144 in [6]; -0.128 in [7]; 1.39 in the assay with Torsin-1A (Homo sapiens) [8]; 0.587 in the assay with Torsin-1A (Homo sapiens) [9]; 1.69 in assay [10]. In addition, the z-score is 0.0865 (inactive) in assay [2], 0.0836 (inactive) in assay [3], 0.96 (inactive) in assay [4] and 1.56 (inactive) in assay [5].
`Cc1ccc(S[C@]2(C(=O)NCc3ccccc3)CC(=O)N(Cc3ccccc3C(F)(F)F)[C@@H]2c2ccc(CO)cc2)cc1`: the composite z-score is -0.666 in assay [1]; -1.05 in [6]; 0.0391 in assay [7]; -1.02 in the assay with Torsin-1A (Homo sapiens) [8]; -0.687 with Torsin-1A (Homo sapiens) [9]; -0.998 in [10]. Moreover, the z-score was -2.35 (inactive) in assay [2], -0.937 (inactive) in assay [3], -0.0888 (inactive) in assay [4] and -0.0177 (inactive) in assay [5].
`CC(=O)c1ccc(C(O)C2C=CC3C(=O)N(c4ccccc4)C(=O)C3N2Nc2ccc(C(C)C)cc2)cc1` (stereo not given): the composite z-score is 0.0129 in [1]; 1.43 in assay [6]; 0.361 in assay [7]; -0.127 with Torsin-1A (Homo sapiens) [8]; 0.135 in the assay with Torsin-1A (Homo sapiens) [9]; 0.295 in assay [10]. The z-score is -1.16 (inactive) in [2], -0.853 (inactive) in [3], 1.4 (inactive) in [4] and -0.17 (inactive) in assay [5].
Take `COC(=O)[C@@]1(Cc2ccccc2)[C@H]2c3cc(C(=O)N(C)C)n(CCSC(=N)N)c3C[C@H]2CN1C(=O)c1ccccc1`: the composite z-score in assay [1] is -0.042; in assay [6] it was -0.405; in assay [7], 0.0444; in the assay with Torsin-1A (Homo sapiens) [8] it was -0.524; with Torsin-1A (Homo sapiens) [9], -0.209; in assay [10], -0.564. Moreover, the z-score was 0.0619 (inactive) in assay [2], -0.367 (inactive) in [3], 0.583 (inactive) in [4] and 0.53 (inactive) in assay [5].
For `CCOC(=O)C[C@H]1[C@H](OC(=O)Cc2ccc3c(c2)OCO3)[C@@H](NC(=O)Cc2ccc(OC)cc2)c2cc(OCCCO)ccc2N1C(=O)Cc1ccc(OC)cc1`, the composite z-score is -0.31 in [1]; 0.699 in assay [6]; -0.154 in assay [7]; 0.142 with Torsin-1A (Homo sapiens) [8]; 0.209 with Torsin-1A (Homo sapiens) [9]; 0.106 in assay [10]. Also, the z-score in assay [2] was -0.972 (inactive); in assay [3], -0.805 (inactive); in [4], 1.52 (inactive); in assay [5] it was -0.0811 (inactive).
As to `COC(=O)C(CC#Cc1ccc2c(c1)[C@]1(C(=O)N2)[C@H](c2ccccc2OCCO)N2[C@H](c3ccccc3)[C@H](c3ccccc3)OC(=O)[C@H]2[C@@H]1C(=O)N1CCc2cc(OC)c(OC)cc2C1)C(=O)OC`, the composite z-score is 0.237 in [1]; 1.11 in assay [6]; -0.138 in assay [7]; 0.757 with Torsin-1A (Homo sapiens) [8]; 0.674 with Torsin-1A (Homo sapiens) [9]; 1.82 in assay [10]. In addition, the z-score in assay [2] is -3.09 (inactive); in [3], -0.888 (inactive); in assay [4], -0.0515 (inactive); in assay [5] it was 0.509 (inactive).
Take `CC(C)=CCCC(C)=CC(O)C1C=CC2C(=O)NC(=O)C2N1Nc1ccc(Cl)cc1Cl` (stereo not given): the composite z-score was 0.623 in assay [1]; 1.26 in assay [6]; -0.0035 in assay [7]; -0.0743 in the assay with Torsin-1A (Homo sapiens) [8]; 0.622 with Torsin-1A (Homo sapiens) [9]; 0.737 in assay [10]. The z-score is -1.64 (inactive) in assay [2], -0.815 (inactive) in assay [3], 0.822 (inactive) in assay [4] and 0.501 (inactive) in assay [5].
For `[N-]=[N+]=Nc1ccccc1C[C@@]1(C(=O)NCC(O)CO)N=C(c2ccc(OCCCO)cc2)O[C@@H]1c1ccccc1` (stereo not given in full), the composite z-score in [1] is 0.674; in assay [6] it was 1.45; in [7] it was 0.0047; with Torsin-1A (Homo sapiens) [8], 0.744; with Torsin-1A (Homo sapiens) [9], 0.944; in assay [10] it was -0.538. For the same compound, the z-score is -3.5 (inactive) in [2], 0.557 (inactive) in assay [3], -0.16 (inactive) in [4] and -0.57 (inactive) in assay [5].
Consider `O=C(N1CCOCC1)[C@@]1(Cc2ccccc2)COC(c2ccc(OCCCO)cc2)=N1`, for which the composite z-score in [1] was 0.242; in assay [6], 0.647; in assay [7], 0.0422; with Torsin-1A (Homo sapiens) [8] it was 0.315; with Torsin-1A (Homo sapiens) [9] it was 1.02; in assay [10] it was -1.05. Besides, the z-score in assay [2] is -5.19 (inactive); in [3] it was -0.446 (inactive); in [4], 0.484 (inactive); in assay [5], -2.35 (inactive).
On to `C=CC1c2cc(O)c(OC)cc2CCN1C` (stereo not given), for which the composite z-score in assay [1] is -0.148; in assay [6] it was -0.0377; in assay [7], -0.0695; with Torsin-1A (Homo sapiens) [8], -0.45; in the assay with Torsin-1A (Homo sapiens) [9], -0.231; in [10] it was -0.881. For the same compound, the z-score in assay [2] was 0.235 (inactive); in assay [3], 0.51 (inactive); in assay [4] it was 0.182 (inactive); in assay [5], -0.439 (inactive).
Regarding `CC1CC/C=C\[C@H]2OC34C=CCN(CCN5CCOCC5)C(=O)[C@H]3N(CCCO)C(=O)[C@@H]4C2C(=O)O1` (stereo not given in full), the composite z-score in assay [1] is -0.239; in [6], -0.601; in assay [7], -0.154; with Torsin-1A (Homo sapiens) [8], -0.0243; in the assay with Torsin-1A (Homo sapiens) [9], 0.0876; in assay [10], 0.624. In addition, the z-score in assay [2] is 0.0123 (inactive); in [3], 1.13 (inactive); in assay [4], -0.887 (inactive); in assay [5], -0.0703 (inactive).
Regarding `Cc1ccc(F)cc1S(=O)(=O)N[C@H]1CCN(Cc2ccc(OC(C)C)cc2)C1`, the composite z-score in assay [1] was -0.223; in [6], -0.48; in assay [7] it was -0.0963; with Torsin-1A (Homo sapiens) [8], 0.149; with Torsin-1A (Homo sapiens) [9] it was -0.0115; in assay [10], 1.75. Besides, the z-score in assay [2] was -3.11 (inactive); in [3], 0.434 (inactive); in [4], 1.4 (inactive); in assay [5] it was -0.592 (inactive).
Consider `O=C1NC(=O)C2C1C=CC(C(O)c1ccc(B(O)O)cc1)N2Nc1ccc(Cl)cc1Cl` (stereo not given), for which the composite z-score was -0.0744 in [1]; 1.09 in assay [6]; 0.0074 in assay [7]; -1.22 with Torsin-1A (Homo sapiens) [8]; -0.147 with Torsin-1A (Homo sapiens) [9]; -0.589 in assay [10]. Moreover, the z-score in assay [2] was -0.245 (inactive); in assay [3] it was -0.661 (inactive); in assay [4], -0.515 (inactive); in assay [5], 0.763 (inactive).
Take `COCCCNC(=O)[C@@H]1c2ccccc2C(=O)N(Cc2ccc(OC(F)(F)F)cc2)[C@H]1c1ccc(CO)cc1`: the composite z-score in [1] is 0.53; in assay [6], -0.0096; in [7], -0.0221; with Torsin-1A (Homo sapiens) [8], 0.0966; with Torsin-1A (Homo sapiens) [9], 0.281; in assay [10], 1.09. The z-score in [2] was -0.429 (inactive); in assay [3], 0.0789 (inactive); in assay [4], 0.674 (inactive); in assay [5], 0.0988 (inactive).
As to `O=C1N(Cc2ccccc2)c2ccccc2C[C@@]12COC(c1ccc(OCCCO)cc1)=N2`, the composite z-score was 0.82 in assay [1]; 0.431 in [6]; 0.397 in assay [7]; 0.492 with Torsin-1A (Homo sapiens) [8]; 1.03 with Torsin-1A (Homo sapiens) [9]; 0.383 in [10]. Also, the z-score is -3.39 (inactive) in [2], -0.576 (inactive) in assay [3], 2.41 (inactive) in assay [4] and -0.914 (inactive) in assay [5].
`CC1=C([C@H](O)CCc2ccccc2)[C@H](CO)n2c(=O)n(-c3ccccc3)c(=O)n2C1`: the composite z-score in assay [1] was -0.0682; in [6], -0.141; in assay [7] it was -0.202; in the assay with Torsin-1A (Homo sapiens) [8], 0.217; with Torsin-1A (Homo sapiens) [9], -0.485; in assay [10] it was 0.359. Besides, the z-score in [2] was -1.13 (inactive); in [3] it was -1.21 (inactive); in assay [4], 0.399 (inactive); in assay [5] it was 0.0978 (inactive).
`CCCC[C@H]1OB(O)C[C@H]2C1=C(COc1ccccc1)C[C@H]1C(=O)C=CC(=O)[C@H]12`: the composite z-score in assay [1] was 0.119; in [6] it was 0.0073; in assay [7] it was -0.158; with Torsin-1A (Homo sapiens) [8] it was 0.372; in the assay with Torsin-1A (Homo sapiens) [9] it was 0.274; in assay [10] it was 1.38. Also, the z-score in [2] was -0.578 (inactive); in assay [3] it was -0.327 (inactive); in assay [4], 6.38 (inactive); in [5], 2.07 (inactive).
Take `COC(=O)[C@@]1(Cc2ccc(F)cc2)[C@H]2c3cc(C(=O)N(C)C)n(C)c3C[C@H]2CN1C(=O)c1ccccc1`: the composite z-score in [1] was 0.418; in assay [6], 0.069; in assay [7] it was 0.395; with Torsin-1A (Homo sapiens) [8] it was -0.0772; with Torsin-1A (Homo sapiens) [9], 0.814; in assay [10], -0.34. Also, the z-score in assay [2] was -0.771 (inactive); in assay [3], -0.259 (inactive); in assay [4], 0.0007 (inactive); in assay [5] it was -0.339 (inactive).
